# Measurements from the supplement of paper PMC4188521.
# Compound: CCc1cnn2c(NCc3ccc[n+]([O-])c3)cc(N3CCCC[C@H]3CCO)nc12 [dinaciclib]
# Assay: cell viability remaining relative to DMSO control; higher = less cytotoxic (more viable cells)
# Details: 100 nM; 24 h
# Procedure: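 Solid tumor cell lines were treated with dinaciclib (100 nM) for 24 hr. Viability was measured by CellTiter-Glo ATP luminescence and expressed as % of DMSO-treated control wells (mean of 2-6 plates, triplicate wells per plate).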
row,Target,cell viability remaining [%]
1,OVTOKO,95.4
2,SCC9,64.4
3,H1944,76.9
4,SW1463,87.4
5,A673,29.2
6,OV90,99.8
7,MALME3M,54.4
8,CORL105,49
9,SW1271,80.7
10,CAKI1,63.5
11,H446,51.2
12,HS895T,92.4
13,HCT116,55.4
14,SAOS2,32.2
15,MCAS,82.8
16,ES2,52.5
17,PC3,66.2
18,CAPAN2,51.4
19,SKMEL31,66.9
20,HS934T,124

row,Target,cell viability remaining [%]
1,SKNAS,35
2,OV56,59.1
3,SNU16,52.2
4,OVKATE,105
5,H28,107
6,H2030,91.9
7,H82,12.6
8,SW837,79.8
9,SHP77,50.2
10,COV434,7.7
11,HOS,36.2
12,SW620,58.5
13,MFE319,78.3
14,T98G,53.4
15,HUPT4,9.8
16,SKLMS1,82.9
17,COV362,81
18,HCC1428,19.7
19,HEC1A,49
20,EFO27,106
